Experimental data reported in PubChem BioAssay (NCATS).
Results filed as inconclusive are left out. The source made the active and inactive calls. Unless noted, the call rests on the fitted dose curve; in most records, active means well fitted curve in either direction with a large enough effect (not every such curve was filed as active); inconclusive means small, poorly fitted or top-dose-only effect, or another doubt; inactive means flat fitted curve, though single readings scatter.

Columns and labels:
[1] = biological target: Lysosomal acid glucosylceramidase (Homo sapiens) (UniProt P04062); experiment: Glucocerebrosidase-p2 (AID 348; in the data active means potency below about 10 µM; further: potency means the concentration at half of the fitted maximal effect); settings: purified GBA, blue fluorogenic substrate, 40 min
Chain of Lysosomal acid glucosylceramidase (Homo sapiens) (P04062 whole entry, looked up): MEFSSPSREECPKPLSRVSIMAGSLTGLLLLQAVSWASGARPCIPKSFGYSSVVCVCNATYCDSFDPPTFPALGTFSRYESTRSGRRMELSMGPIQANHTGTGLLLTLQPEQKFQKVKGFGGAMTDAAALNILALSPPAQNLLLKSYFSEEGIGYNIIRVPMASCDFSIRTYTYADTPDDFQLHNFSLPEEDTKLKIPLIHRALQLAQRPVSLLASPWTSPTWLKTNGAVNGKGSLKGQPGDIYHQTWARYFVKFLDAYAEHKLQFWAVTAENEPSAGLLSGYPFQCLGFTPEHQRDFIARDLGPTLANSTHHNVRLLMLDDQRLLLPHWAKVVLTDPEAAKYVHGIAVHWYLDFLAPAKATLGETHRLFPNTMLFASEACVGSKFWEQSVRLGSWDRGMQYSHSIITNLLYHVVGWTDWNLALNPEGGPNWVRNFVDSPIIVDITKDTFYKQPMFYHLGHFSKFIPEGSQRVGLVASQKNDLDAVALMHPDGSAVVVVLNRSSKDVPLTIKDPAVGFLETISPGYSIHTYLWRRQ
Summary of the method: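 Compounds titrated from 0.6 nM upwards against 0.2 nM enzyme in pH 5.9 citric acid/KH2PO4, taurocholate, tween-20; blue fluorogenic substrate 80 uM, 40 min room temperature, stopped and read Ex 365/Em 440 for AC50.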

[2] = AP1 Signaling Pathway (AID 357); settings: ME-180 AP-1-bla reporter, EGF-induced, beta-lactamase ratio, 5 h; at 7.69 µM (top of the series) unless noted;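 further: ME-180 reporter cells stimulated with EGF at its EC50 level; on the % scale 0 is the no-effect control and ±100 the full control effect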
Summary of the method: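 First, ME-180 AP-1-bla cells were cultured overnight at 37 °C in low-serum Opti-MEM. Next, titrated compounds with EC50 EGF were incubated 5 hours. Finally, CCF4 was added for 2.5 hours and the 460/530 nm ratio recorded.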

[3] = biological target: Cytochrome P450 1A2 (Homo sapiens) (UniProt P05177); experiment: p450-cyp1a2 (AID 410; calls by dose curve; further: potency means the concentration at half of the fitted maximal effect;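 on activity change, negative = inhibition: -100% = full effect of reference inhibitor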); settings: recombinant CYP1A2, luciferin-ME demethylation, luminescence; series mostly up to 57 µM
Chain of Cytochrome P450 1A2 (Homo sapiens) (P05177 whole entry, looked up): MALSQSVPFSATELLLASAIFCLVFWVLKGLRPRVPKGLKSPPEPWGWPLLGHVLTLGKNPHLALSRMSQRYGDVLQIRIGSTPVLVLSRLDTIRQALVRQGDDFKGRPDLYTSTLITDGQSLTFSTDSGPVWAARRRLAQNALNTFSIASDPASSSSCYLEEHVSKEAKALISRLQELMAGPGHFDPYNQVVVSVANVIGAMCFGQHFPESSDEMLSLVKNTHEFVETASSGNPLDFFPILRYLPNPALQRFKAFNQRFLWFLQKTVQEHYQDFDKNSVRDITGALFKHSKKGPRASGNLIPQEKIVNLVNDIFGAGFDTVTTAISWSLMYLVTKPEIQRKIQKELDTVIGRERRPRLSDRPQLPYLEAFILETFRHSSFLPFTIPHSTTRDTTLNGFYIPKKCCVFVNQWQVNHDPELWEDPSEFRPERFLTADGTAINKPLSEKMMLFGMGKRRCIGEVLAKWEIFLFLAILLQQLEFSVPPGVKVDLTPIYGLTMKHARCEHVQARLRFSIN
Summary of the method: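 Luminescent readout of luciferin formed from Luciferin-ME by human CYP1A2; data normalized against complete inhibition by 57 uM furafylline. Enzyme 20nM, substrate 100uM at Km, 100mM KPO4 buffer, 60 min reaction at room temperature.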

[4] = NFAT Signaling Pathway (AID 444); settings: Jurkat NFAT-bla M1, carbachol, beta-lactamase ratio, 5 h; at 7.69 µM (top of the series) unless noted;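 further: carbachol stimulus at about its EC50 of 1 µM final; on the % scale 0 is the no-effect control and ±100 the full control effect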
Summary of the method: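 Read-out: CCF4 FRET ratio (460 nm/530 nm) after 1 h RT dye loading, used for %activity and AC50 from titration series. Cells: Jurkat NFAT-β-lactamase/M1 line, treated with compound plus 1 uM carbachol for 5 h, 37 °C.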

[5] = Stat Signaling Pathway (AID 446); settings: ME-180 SIE beta-lactamase reporter, IL-6 stimulated, 5 h; at 7.69 µM (top of the series) unless noted;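 further: ME-180 cervical cancer cells given 40 pM IL-6 alongside compound; SIE-controlled beta-lactamase reporter measured as 460/530 nm FRET emission ratio; on the % scale 0 is the no-effect control and ±100 the full control effect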
Summary of the method: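 ME-180 SIE-bla cells; overnight plating; cpd + IL-6 40 pM, 5 h, 37 C; LiveBLAzer 2.5 h RT; 460/530 nm emission ratio. Normalized to 300 pM IL-6 and 125 nM JAK inhibitor controls.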

[6] = biological target: Glucocorticoid receptor (Homo sapiens) (UniProt P04150); experiment: GR-EFC Redistribution (AID 451; calls by dose curve; further: potency means the concentration at half of the fitted maximal effect); settings: CHO-K1 GR-EFC translocation, beta-gal luminescence, 2 h
Chain of Glucocorticoid receptor (Homo sapiens) (P04150 whole entry, looked up, the tested form may be a part): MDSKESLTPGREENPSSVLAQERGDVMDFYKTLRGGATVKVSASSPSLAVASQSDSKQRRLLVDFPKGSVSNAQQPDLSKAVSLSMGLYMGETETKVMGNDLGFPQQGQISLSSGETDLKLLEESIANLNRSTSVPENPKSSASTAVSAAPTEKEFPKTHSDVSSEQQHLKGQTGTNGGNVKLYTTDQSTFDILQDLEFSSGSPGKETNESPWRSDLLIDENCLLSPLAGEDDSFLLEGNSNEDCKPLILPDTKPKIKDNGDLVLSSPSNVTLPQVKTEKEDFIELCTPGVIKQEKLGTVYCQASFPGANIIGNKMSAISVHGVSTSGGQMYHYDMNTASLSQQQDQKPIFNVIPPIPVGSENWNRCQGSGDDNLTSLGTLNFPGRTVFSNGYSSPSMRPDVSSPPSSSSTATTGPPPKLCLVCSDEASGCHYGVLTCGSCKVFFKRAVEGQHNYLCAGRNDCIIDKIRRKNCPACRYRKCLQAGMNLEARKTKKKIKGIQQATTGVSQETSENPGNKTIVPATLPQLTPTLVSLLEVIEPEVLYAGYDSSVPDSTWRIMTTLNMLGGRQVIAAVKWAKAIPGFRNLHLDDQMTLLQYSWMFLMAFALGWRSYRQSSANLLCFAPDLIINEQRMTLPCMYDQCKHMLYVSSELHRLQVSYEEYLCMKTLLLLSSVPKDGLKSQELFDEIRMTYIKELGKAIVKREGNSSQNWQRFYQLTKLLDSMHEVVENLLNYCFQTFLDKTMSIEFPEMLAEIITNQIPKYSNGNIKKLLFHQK
Summary of the method: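 Translocation of GR-ED fusion to nuclear EA restores b-gal, read by luminescence after 1 h room-temperature detection. Engineered CHO-K1 biosensor cells, 1,000/well, exposed 2 h at 37 C to titrations up to 46 uM final.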

[7] = biological target: Mitogen-activated protein kinase 10 (Mus musculus) (UniProt Q61831); experiment: JNK3 AlphaScreen Assay (AID 530); settings: JNK3 lysate, c-Jun phosphorylation; series mostly up to 57.1 µM;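 further: kinase came from lysate of stimulated human HepG2 cells; signal reports phosphorylation of biotinylated GST-cJun 1-79 at Ser73 with 10 µM ATP; on the % scale 0 is the no-effect control and ±100 the full control effect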
Summary of the method: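 Compound titrations were preincubated 15 minutes at room temperature with substrate, antibody and pre-activated JNK3-containing HepG2 lysate. Reactions were started with 10 uM ATP and stopped with EDTA-containing bead buffer for AlphaScreen detection.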

[8] = biological target: 3',5'-cyclic-AMP phosphodiesterase 4B (Homo sapiens) (UniProt Q07343); experiment: qHTS Assay for Inhibitors of PDE-IV (AID 607; active means well fitted activation curve with a large enough effect in the main read-out, with a control signal flat, not every such curve was filed as active; further: % of control where 0% means no effect); settings: HEK293 ACTOne CNG channel cells, membrane potential fluorescence; series mostly up to 22.9 µM
Chain of 3',5'-cyclic-AMP phosphodiesterase 4B (Homo sapiens) (Q07343 whole entry, looked up): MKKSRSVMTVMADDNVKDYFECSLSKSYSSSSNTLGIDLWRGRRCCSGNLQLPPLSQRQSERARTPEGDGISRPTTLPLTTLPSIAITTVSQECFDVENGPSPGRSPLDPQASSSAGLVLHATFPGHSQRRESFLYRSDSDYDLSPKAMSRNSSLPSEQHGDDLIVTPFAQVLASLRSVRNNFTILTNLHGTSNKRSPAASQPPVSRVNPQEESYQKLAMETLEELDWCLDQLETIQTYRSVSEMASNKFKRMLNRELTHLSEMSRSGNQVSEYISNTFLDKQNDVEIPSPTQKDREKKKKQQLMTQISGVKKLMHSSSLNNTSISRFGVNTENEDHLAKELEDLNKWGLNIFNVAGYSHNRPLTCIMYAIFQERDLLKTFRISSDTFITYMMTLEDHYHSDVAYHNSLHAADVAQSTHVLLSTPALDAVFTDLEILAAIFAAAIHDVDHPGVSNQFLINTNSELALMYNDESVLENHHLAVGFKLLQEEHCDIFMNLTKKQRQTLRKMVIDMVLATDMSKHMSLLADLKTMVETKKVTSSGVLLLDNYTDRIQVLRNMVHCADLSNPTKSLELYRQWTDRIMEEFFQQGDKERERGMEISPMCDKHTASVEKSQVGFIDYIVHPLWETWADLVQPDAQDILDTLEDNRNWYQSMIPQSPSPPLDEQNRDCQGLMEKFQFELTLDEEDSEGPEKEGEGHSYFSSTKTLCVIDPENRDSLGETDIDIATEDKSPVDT
Summary of the method: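 ACTOne HEK293 cells carry a modified cAMP-gated CNG channel and express endogenous PDE4; plated 1000 cells/well, compounds up to 22.9 uM final. Membrane-potential dye fluorescence (ex 535/em 590) was read; parental cells received 10 uM forskolin + 100 uM RO 20-1724.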

[9] = biological target: Cytochrome P450 3A4 (Homo sapiens) (UniProt P08684); experiment: qHTS Assay for Inhibitors and Substrates of Cytochrome P450 3A4 (AID 884; active means well fitted curve in the direction sought with a large enough effect; an effect the other way counts as inactive or inconclusive; further: nearly all actives have a fitted effect of over 50% in size; further: potency means the concentration at half of the fitted maximal effect); settings: recombinant CYP3A4, Luciferin-PPXE luminescence; series mostly up to 57.1 µM
Chain of Cytochrome P450 3A4 (Homo sapiens) (P08684 whole entry, looked up): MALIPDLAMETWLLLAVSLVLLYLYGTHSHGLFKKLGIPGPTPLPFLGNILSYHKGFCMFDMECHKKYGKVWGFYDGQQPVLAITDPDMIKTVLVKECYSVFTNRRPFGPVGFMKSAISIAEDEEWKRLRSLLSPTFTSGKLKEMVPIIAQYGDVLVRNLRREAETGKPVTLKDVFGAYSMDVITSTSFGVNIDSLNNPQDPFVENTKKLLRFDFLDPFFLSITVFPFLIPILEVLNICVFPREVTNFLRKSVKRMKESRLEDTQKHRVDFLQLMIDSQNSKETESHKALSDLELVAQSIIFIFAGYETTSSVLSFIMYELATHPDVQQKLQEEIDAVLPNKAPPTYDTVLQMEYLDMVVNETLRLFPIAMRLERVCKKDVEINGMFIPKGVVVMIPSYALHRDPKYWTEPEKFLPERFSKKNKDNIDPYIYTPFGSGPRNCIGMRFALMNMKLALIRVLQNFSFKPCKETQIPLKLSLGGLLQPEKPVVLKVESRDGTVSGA
Summary of the method: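 20 nM human CYP3A4 with 25 uM Luciferin-PPXE (at KM) in 200 mM KPO4, preincubated 10 min with compound; NADPH regeneration started a 60 min RT reaction. Luciferin detected by luminescence, normalized to 57 uM ketoconazole as full inhibition.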

[10] = biological target: Cytochrome P450 3A4 (Homo sapiens) (UniProt P08684); experiment: qHTS Assay for Activators of Cytochrome P450 3A4 (AID 885; active means well fitted curve in the direction sought with a large enough effect; an effect the other way counts as inactive or inconclusive; further: nearly all actives have a fitted effect of over 65% in size; further: potency means the concentration at half of the fitted maximal effect); settings: recombinant CYP3A4, Luciferin-PPXE luminescence, 60 min; series mostly up to 57.1 µM
Summary of the method: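 20nM CYP3A4 + 25uM Luciferin-PPXE (=KM), 200mM KPO4; cpd 10 min RT; NADPH regen, 60 min RT; stop w/ detection buffer, 20 min; luminescence. Normalized to 57 uM ketoconazole.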

[11] = qHTS Assay for Lipid Storage Modulators (AID 1519; calls by dose curve); settings: Drosophila S3 cells, BODIPY lipid droplet/cell ratio, laser cytometry, cells loaded with oleic acid; for activity change, negative = inhibition: at 57.5 µM (top of the series)
Summary of the method: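 Cells seeded at 5,000 per well were treated with compounds over a concentration series and loaded with oleic acid (400 uM, as added). Lipid droplet fluorescence (488 nm excitation, 500-530 nm channel) was read by laser-scanning cytometry and normalized to 20 uM Triacsin C.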

[12] = Primary qHTS for small molecule stabilizers of the endoplasmic reticulum resident proteome: Secreted ER Calcium Modulated Protein (SERCaMP) assay (AID 1508630; active means well fitted curve in the direction sought with a large enough effect; an effect the other way counts as inactive or inconclusive; further: on the % scale 0 is the no-effect control and ±100 the full control effect); settings: SH-SY5Y GLuc-SERCaMP (Gaussia luciferase released on ER calcium loss) secretion, thapsigargin, luminescence; series mostly up to 38.4 µM
Summary of the method: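 GLuc-SERCaMP-expressing SH-SY5Y cells, pretreated 16 h with compound, are challenged with thapsigargin to empty ER calcium stores; after 4 h, coelenterazine is added directly to the medium and luminescence is imaged.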

[13] = biological target: Cytochrome P450 2C19 (Homo sapiens) (UniProt P33261); experiment: qHTS Assay for Inhibitors and Substrates of Cytochrome P450 2C19 (AID 899; active means well fitted curve in the direction sought with a large enough effect; an effect the other way counts as inactive or inconclusive; further: potency means the concentration at half of the fitted maximal effect; nearly all actives have a fitted effect of over 60% in size); settings: recombinant CYP2C19, luciferin-H EGE luminescence; series mostly up to 57.1 µM
Chain of Cytochrome P450 2C19 (Homo sapiens) (P33261 whole entry, looked up): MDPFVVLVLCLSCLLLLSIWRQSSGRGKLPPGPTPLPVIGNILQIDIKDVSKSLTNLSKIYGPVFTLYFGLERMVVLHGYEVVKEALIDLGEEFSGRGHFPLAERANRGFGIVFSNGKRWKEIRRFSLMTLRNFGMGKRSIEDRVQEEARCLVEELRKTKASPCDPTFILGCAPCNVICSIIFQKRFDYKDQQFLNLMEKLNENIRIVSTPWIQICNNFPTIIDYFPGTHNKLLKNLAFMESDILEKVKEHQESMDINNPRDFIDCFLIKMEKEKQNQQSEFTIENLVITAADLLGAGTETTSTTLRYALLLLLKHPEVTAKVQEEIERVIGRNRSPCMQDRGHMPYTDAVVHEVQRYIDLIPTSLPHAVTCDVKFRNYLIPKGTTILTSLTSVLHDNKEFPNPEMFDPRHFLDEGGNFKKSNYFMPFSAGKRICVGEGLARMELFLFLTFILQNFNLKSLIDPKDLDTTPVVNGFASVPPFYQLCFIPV
Summary of the method: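 Luminescence readout of luciferin formed from 10uM Luciferin-H EGE (KM level) by 5 nM CYP2C19 in 50mM KPO4. 60 min NADPH-driven reaction at 37C after 10 min compound preincubation; data scaled to 57uM ketoconazole inhibition.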

[14] = biological target: Cytochrome P450 2D6 (Homo sapiens) (UniProt P10635); experiment: qHTS Assay for Inhibitors and Substrates of Cytochrome P450 2D6 (AID 891; active means well fitted curve in the direction sought with a large enough effect; an effect the other way counts as inactive or inconclusive; further: potency means the concentration at half of the fitted maximal effect; nearly all actives have a fitted effect of over 60% in size); settings: recombinant CYP2D6, luciferin-ME EGE luminescence; series mostly up to 57.1 µM
Chain of Cytochrome P450 2D6 (Homo sapiens) (P10635 whole entry, looked up): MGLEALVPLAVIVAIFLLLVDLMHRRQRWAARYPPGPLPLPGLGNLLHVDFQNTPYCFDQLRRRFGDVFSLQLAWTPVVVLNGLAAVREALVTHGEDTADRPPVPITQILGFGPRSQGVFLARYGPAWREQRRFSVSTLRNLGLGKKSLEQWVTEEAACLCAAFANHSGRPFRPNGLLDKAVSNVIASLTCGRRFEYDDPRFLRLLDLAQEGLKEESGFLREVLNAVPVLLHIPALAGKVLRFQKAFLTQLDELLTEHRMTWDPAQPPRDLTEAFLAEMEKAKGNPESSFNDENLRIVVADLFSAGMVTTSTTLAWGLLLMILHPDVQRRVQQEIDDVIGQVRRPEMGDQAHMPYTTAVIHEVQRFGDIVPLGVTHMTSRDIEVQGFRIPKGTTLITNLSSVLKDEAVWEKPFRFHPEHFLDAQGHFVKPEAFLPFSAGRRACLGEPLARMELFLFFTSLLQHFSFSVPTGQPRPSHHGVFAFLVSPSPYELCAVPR
Summary of the method: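 Human CYP2D6 (5 nM) with 30 uM Luciferin-ME EGE (at Km) in 100 mM KPO4, compound preincubated 10 min, then NADPH regeneration system for 60 min at room temperature. Luciferin read by luminescence; normalized to 1.43 uM quinidine.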

[15] = biological target: Cytochrome P450 2C9 (Homo sapiens) (UniProt P11712); experiment: qHTS Assay for Inhibitors and Substrates of Cytochrome P450 2C9 (AID 883; active means well fitted curve in the direction sought with a large enough effect; an effect the other way counts as inactive or inconclusive; further: on the % scale 0 is the no-effect control and ±100 the full control effect; nearly all actives have a fitted effect of over 60% in size); settings: recombinant CYP2C9, luciferin-H luminescence, 60 min; series mostly up to 57.1 µM
Chain of Cytochrome P450 2C9 (Homo sapiens) (P11712 whole entry, looked up): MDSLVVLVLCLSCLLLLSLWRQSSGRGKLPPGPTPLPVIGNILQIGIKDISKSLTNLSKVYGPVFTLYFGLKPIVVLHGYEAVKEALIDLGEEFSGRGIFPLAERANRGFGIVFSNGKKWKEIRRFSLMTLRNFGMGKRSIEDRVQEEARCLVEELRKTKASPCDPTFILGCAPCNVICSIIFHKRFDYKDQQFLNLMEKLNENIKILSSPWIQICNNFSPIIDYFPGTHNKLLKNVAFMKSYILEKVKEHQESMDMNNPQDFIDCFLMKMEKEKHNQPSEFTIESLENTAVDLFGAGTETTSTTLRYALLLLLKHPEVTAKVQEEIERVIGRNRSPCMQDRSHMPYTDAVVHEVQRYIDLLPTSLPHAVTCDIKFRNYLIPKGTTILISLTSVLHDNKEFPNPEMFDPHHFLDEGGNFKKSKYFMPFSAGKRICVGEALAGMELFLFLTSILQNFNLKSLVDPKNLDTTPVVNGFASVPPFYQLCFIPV
Summary of the method: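 Luminescent read-out of deoxyluciferin hydroxylation, normalized to 57uM sulphaphenazole (AC100). Reaction: 10nM enzyme, 100uM Luciferin-H (equal to KM), 25mM KPO4, 10 min compound preincubation, then 60 min with NADPH regeneration, both at 37C.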

[16] = qHTS Assay for Identification of Small Molecule Agonists for Hypoxia Response Element Signaling Pathway (AID 914; active means well fitted activation curve with a large enough effect in the signal ratio, with a control signal flat, not every such curve was filed as active; the % refers to the signal ratio; further: % of control where 0% means no effect); settings: ME-180 (cervical carcinoma) HRE-bla reporter, beta-lactamase ratio, CoCl2, 17 h; activation: stronger effect = higher value
Summary of the method: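 HRE-bla ME-180 assay for agonist-like enhancement of an EC50 CoCl2 stimulus: 17 h at 37 degrees Celsius, CCF4 for 2.5 h, ratiometric 460/530 nm signal converted to %Activity and fitted to AC50.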

[17] = measured here: cell count channel max response
[18] = measured here: lipid channel max response

Row | Structure (SMILES) | Potency [1] | activity change, negative = inhibition [2] | Potency [3] | activity change, negative = inhibition [4] | activity, negative = inhibition [5] | Potency [6] | outcome [7] | Potency [8] | Potency [9] | Potency [10] | activity change, negative = inhibition [11] | max response [11, 17] [%] | max response [11, 18] [%] | Potency [12] | Potency [13] | Potency [14] | Potency [15] | activation [16]
1 | COC(=O)N1CCC2(CC1)CN(c1ccccn1)C2 | > 11.4 µM (inactive) | -6.58% (inactive) | inactive | -21.4% (inactive) | 9.9% (inactive) | > 46 µM (inactive) | inactive | inactive | inactive | 25.1 µM (active) | 1.4% (inactive) | 2.42 | 5.09 | inactive |  |  |  | 
2 | Cc1noc(C)c1C(=O)N1CCC[C@@]2(CCN(c3ccccc3)C2)C1 | > 11.4 µM (inactive) | -7.05% (inactive) | 25.1 µM (active) | -18.1% (inactive) | 3.26% (inactive) | > 46 µM (inactive) | inactive | inactive | 5.01 µM (active) | inactive | -2.45% (inactive) | 13.4 | 14.8 | inactive |  |  |  | 
3 | O=C(c1cccc(F)c1)N1CCC[C@@]2(CCN(Cc3nccs3)C2)C1 | > 11.4 µM (inactive) | 2.29% (inactive) | 12.6 µM (active) | 7.56% (inactive) | -0.114% (inactive) | > 46 µM (inactive) | inactive | inactive | 7.94 µM (active) |  | 3.24% (inactive) | 16.4 | 22.4 | inactive | 2.51 µM (active) |  |  | 
4 | COc1ccc(NC(=O)N2CC3(CCN(C(=O)c4ccc(OC)cc4)CC3)C2)cc1 | > 11.4 µM (inactive) | -11.7% (inactive) | inactive | 16.6% (inactive) | -5.3% (inactive) | > 46 µM (inactive) | inactive | inactive |  | inactive | 3.98% (inactive) | 12.3 | 17.6 | inactive |  |  |  | 
5 | CC(C)NC(=O)N1CCCC2(CCN(S(=O)(=O)c3ccccc3)CC2)C1 | > 11.4 µM (inactive) | -4.26% (inactive) | inactive | -5.06% (inactive) | -5.18% (inactive) | > 46 µM (inactive) | inactive | inactive | 7.94 µM (active) | inactive | 4.51% (inactive) | 20 | 26.7 | inactive |  | 0.316 µM (active) |  | 
6 | CC(C)NC(=O)N1CCC2(CC1)CCN(C(=O)c1cc(C(F)(F)F)cc(C(F)(F)F)c1)CC2 | > 11.4 µM (inactive) | -12% (inactive) | inactive | 25.7% (inactive) | -9.32% (inactive) | > 46 µM (inactive) | inactive | inactive | inactive |  | -0.11% (inactive) | -8.79 | -7.75 | inactive |  |  | inactive | 9.62% (inactive)
